This is an account of results in PubChem BioAssay (EPA / NIEHS).

SMILES strings stand for the structures. Active and inactive are the calls of the source. Rule for the calls: active = hit-call score of the fitted dose curve at least 0.9, where 1 is the maximum; inactive = score below 0.9.

Transcription factor Sp1 (Homo sapiens), sequence (P08047 whole entry, looked up, the tested form may be a part): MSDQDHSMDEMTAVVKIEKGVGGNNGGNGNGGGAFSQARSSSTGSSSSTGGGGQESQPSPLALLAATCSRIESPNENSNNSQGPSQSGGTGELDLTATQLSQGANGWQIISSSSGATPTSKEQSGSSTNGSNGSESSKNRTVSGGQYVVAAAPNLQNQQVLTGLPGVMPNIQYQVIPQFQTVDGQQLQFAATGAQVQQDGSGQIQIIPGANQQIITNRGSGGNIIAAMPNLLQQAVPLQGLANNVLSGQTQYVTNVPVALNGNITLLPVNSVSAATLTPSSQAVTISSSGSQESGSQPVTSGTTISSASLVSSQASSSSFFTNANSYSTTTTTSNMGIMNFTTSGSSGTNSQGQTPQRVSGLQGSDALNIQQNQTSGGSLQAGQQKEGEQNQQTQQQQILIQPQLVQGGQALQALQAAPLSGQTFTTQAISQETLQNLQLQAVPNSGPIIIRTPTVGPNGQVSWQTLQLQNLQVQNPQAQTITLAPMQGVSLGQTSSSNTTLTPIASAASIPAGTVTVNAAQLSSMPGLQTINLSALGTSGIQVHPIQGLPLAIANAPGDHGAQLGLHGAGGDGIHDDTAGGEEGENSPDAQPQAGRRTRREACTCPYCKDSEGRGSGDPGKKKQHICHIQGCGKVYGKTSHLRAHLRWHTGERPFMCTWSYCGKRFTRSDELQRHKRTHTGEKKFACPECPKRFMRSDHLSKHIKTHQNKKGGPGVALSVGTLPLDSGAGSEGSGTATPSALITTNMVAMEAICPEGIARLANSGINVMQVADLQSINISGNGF

System in the first assay: not listed separately
Briefly: ATG_Sox_CIS: Attagene CIS-FACTORIAL HepG2 Assay for human SRY-box transcription factor (SOX) (AID 2282960). The note with it: HepG2 Attagene cis-factorial SOX reporter, mRNA; actives raise or lower the signal. The gist of the method:
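Gain- or loss-of-signal endpoint, fitted bidirectionally with DMSO as negative control. Based on reporter mRNA from transfected HepG2 cells harvested 24 h post-treatment and quantified via RT-PCR and capillary electrophoresis.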
As for `CCCC(O)C(O)CO` (stereo not drawn), the call was inactive.
On to `COCCc1ccc(OCC(O)CNC(C)C)cc1` (stereo not drawn), for which the compound was called inactive.
The same measure, in the same setting: in the case of `NCCNc1cccc2ccccc12` it was “inactive”; in that of `C=C(C#N)C(=O)OCC`, “inactive”; in that of `CC(C)=CCCC(C)CC(=O)O` (stereo not drawn), “inactive”.
Still for that read-out and setting: in the case of `Cc1c(OCC(F)(F)F)ccnc1CS(=O)c1nc2ccccc2[nH]1` (stereo not drawn) it was “inactive”; in that of `Nc1ccc(NCCO)c([N+](=O)[O-])c1`, “inactive”.
In the case of `CCOC(=O)c1ccc(N)cc1`, the compound was classed as inactive.
As to `Oc1ccc2cc(SSc3ccc4cc(O)ccc4c3)ccc2c1`, the compound was classed as inactive.
Take `CC1=CC[C@@]23C[C@@H]1C(C)(C)[C@@H]2CC[C@H]3C`: the compound was called inactive.
In the case of `C=C(C)CNCC`, the compound was called inactive.
Still for that read-out and setting: in the case of `CC(=O)NCCO` it was “inactive”; in that of `COC(=O)c1ccc(C)cc1C1=NC(C)(C(C)C)C(=O)N1` (stereo not drawn) (tested in a mixture with another compound), “inactive”.
As to `CN1C(=O)c2ccccc2C1=O`, the outcome was inactive.
`OCCCCC(O)CO` (stereo not drawn): the result was inactive.
On the same count and under the same terms, then `CCCCCCCCCCCC(=O)OC[C@@H](O)[C@H]1OC[C@H](O)[C@H]1O`, with “inactive”; and `CN(c1nccc(=O)[nH]1)C1CCN(c2nc3ccccc3n2Cc2ccc(F)cc2)CC1`, with “inactive”; and `CCCCCC(C)=O`, with “inactive”.
Turning to `C[C@H](CCC(=O)NCC(=O)O)[C@H]1CC[C@H]2[C@@H]3[C@H](O)C[C@@H]4C[C@H](O)CC[C@]4(C)[C@H]3C[C@H](O)[C@]12C`, the compound was classed as inactive.
Take `CC(C=O)Cc1ccc(C(C)(C)C)cc1` (stereo not drawn): the outcome was inactive.
Take `CN1CCOCC1`: the result was inactive.
On to `c1ccc(CN(Cc2ccccc2)Cc2ccccc2)cc1`, for which the compound was classed as inactive.
For the compound `CC/C=C\CC/C=C/CO`, the outcome was inactive.
In the case of `CCCCCCC(=O)c1ccccc1`, the outcome was inactive.
On to `O=C1OC(=O)c2c(Cl)c(Cl)c(Cl)c(Cl)c21`, for which the compound was called inactive.
`CCCCSCCCC`: the outcome was inactive.
Still for that read-out and setting: in the case of `C=C(CC(=O)O)C(=O)O` it was “inactive”.
On the same count and under the same terms, then `C=CCOC(=O)CCCCCC`, with “inactive”; and `CCO/C=C1\N=C(c2ccccc2)OC1=O`, with “inactive”; and `COc1ccc(CCO)cc1`, with “inactive”.
The same measure, in the same setting: then `C#CC(C)N(C)C(=O)Nc1ccc(Cl)cc1` (stereo not drawn), with “inactive”; and `O=C(Nc1ccc2c(O)c(N=Nc3ccc(N=Nc4ccc(S(=O)(=O)O)cc4)cc3)c(S(=O)(=O)O)cc2c1)c1ccccc1`, with “inactive”; and `C=C(C)C(=O)OCCOCCOCCOC(=O)C(=C)C`, with “inactive”.
As for `[Cl][Au]([Cl])[Cl]`, the compound was classed as inactive.

A further assay concerns the target Transcription factor Sp1 (Homo sapiens) (UniProt P08047). Nature of the assay: ATG_Sp1_CIS: Attagene CIS-FACTORIAL HepG2 Assay for human Specificity Protein 1 (Sp1) (AID 2282961). Particulars: HepG2 Sp1 cis-reporter transcription, actives raise or lower the signal. The gist of the method:
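Endpoint reflects endogenous Sp1 transcriptional activity, not an exogenous fusion protein: HepG2 cells with transfected cis-regulated reporters, 24 h dosing, RT-PCR/capillary electrophoresis mRNA read-out, DMSO-normalised bidirectional fit.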
`CCCC(O)C(O)CO` (stereo not drawn): the compound was classed as inactive.
Same read-out and setting: in the case of `COCCc1ccc(OCC(O)CNC(C)C)cc1` (stereo not drawn) it was “inactive”; in that of `C=C(C#N)C(=O)OCC`, “inactive”; in that of `CC(C)=CCCC(C)CC(=O)O` (stereo not drawn), “inactive”.
Consider `Cc1c(OCC(F)(F)F)ccnc1CS(=O)c1nc2ccccc2[nH]1` (stereo not drawn), for which the call was inactive.
Consider `Nc1ccc(NCCO)c([N+](=O)[O-])c1`, for which the result was inactive.
In the case of `CCOC(=O)c1ccc(N)cc1`, the compound was called inactive.
Usually AC50 stands for the concentration at which the activity in the assay is half-maximal. `Oc1ccc2cc(SSc3ccc4cc(O)ccc4c3)ccc2c1`: the AC50 was 75.2 µM (active).
Turning to `CC1=CC[C@@]23C[C@@H]1C(C)(C)[C@@H]2CC[C@H]3C`, the result was inactive.
Still for that read-out and setting: then `C=C(C)CNCC`, with “inactive”.
Same read-out and setting: then `COC(=O)c1ccc(C)cc1C1=NC(C)(C(C)C)C(=O)N1` (stereo not drawn) (tested in a mixture with another compound), with “inactive”; and `CN1C(=O)c2ccccc2C1=O`, with “inactive”; and `OCCCCC(O)CO` (stereo not drawn), with “inactive”.
Same read-out and setting: then `CCCCCCCCCCCC(=O)OC[C@@H](O)[C@H]1OC[C@H](O)[C@H]1O`, with “inactive”.
Turning to `CN(c1nccc(=O)[nH]1)C1CCN(c2nc3ccccc3n2Cc2ccc(F)cc2)CC1`, the outcome was inactive.
Regarding `CCCCCC(C)=O`, the outcome was inactive.
The same measure, in the same setting: in the case of `C[C@H](CCC(=O)NCC(=O)O)[C@H]1CC[C@H]2[C@@H]3[C@H](O)C[C@@H]4C[C@H](O)CC[C@]4(C)[C@H]3C[C@H](O)[C@]12C` it was “inactive”; in that of `CC(C=O)Cc1ccc(C(C)(C)C)cc1` (stereo not drawn), “inactive”; in that of `CN1CCOCC1`, “inactive”.
For the compound `c1ccc(CN(Cc2ccccc2)Cc2ccccc2)cc1`, the AC50 was 165 µM (active).
Turning to `CC/C=C\CC/C=C/CO`, the result was inactive.
On the same count and under the same terms, then `CCCCCCC(=O)c1ccccc1`, with “inactive”; and `O=C1OC(=O)c2c(Cl)c(Cl)c(Cl)c(Cl)c21`, with “inactive”.
For `CCCCSCCCC`, the compound was called inactive.
The same measure, in the same setting: in the case of `C=C(CC(=O)O)C(=O)O` it was “inactive”; in that of `C=CCOC(=O)CCCCCC`, “inactive”; in that of `OC[C@H]1O[C@@H]2O[C@H]3[C@H](O)[C@@H](O)[C@@H](O[C@H]4[C@H](O)[C@@H](O)[C@@H](O[C@H]5[C@H](O)[C@@H](O)[C@@H](O[C@H]6[C@H](O)[C@@H](O)[C@@H](O[C@H]7[C@H](O)[C@@H](O)[C@@H](O[C@H]8[C@H](O)[C@@H](O)[C@@H](O[C@H]9[C@H](O)[C@@H](O)[C@@H](O[C@H]1[C@H](O)[C@H]2O)O[C@@H]9CO)O[C@@H]8CO)O[C@@H]7CO)O[C@@H]6CO)O[C@@H]5CO)O[C@@H]4CO)O[C@@H]3CO`, “inactive”.
With `CCO/C=C1\N=C(c2ccccc2)OC1=O`, the result was inactive.
`COc1ccc(CCO)cc1`: the compound was called inactive.
In the case of `C#CC(C)N(C)C(=O)Nc1ccc(Cl)cc1` (stereo not drawn), the compound was called inactive.
Still for that read-out and setting: in the case of `FC(F)(F)COCC(F)(F)F` it was “inactive”; in that of `O=C(Nc1ccc2c(O)c(N=Nc3ccc(N=Nc4ccc(S(=O)(=O)O)cc4)cc3)c(S(=O)(=O)O)cc2c1)c1ccccc1`, “inactive”.
`C=C(C)C(=O)OCCOCCOCCOC(=O)C(=C)C`: the compound was classed as inactive.
On the same count and under the same terms, in the case of `[Cl][Au]([Cl])[Cl]` it was “inactive”.
